Experiment [1] can be described thus: Cell Proliferation Assay against the TMD8 Cell Line (AID 651645).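 Note: cells exposed to compound for 48 h before reading.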 As to conditions: TMD8 DLBCL cell line proliferation/viability; at 46.1 µM (top of the series). Put shortly:
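Seed log-phase TMD8 cells in RPMI containing 5% FBS, add compounds at once, incubate 48 hours at 37C. Equilibrate to room temperature, add CellTiter-Glo, read luminescence after 15 minutes and express relative to DMSO and bortezomib controls.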

A short description of experiment [2]: Cell Proliferation Assay against the HBL1 Cell Line (AID 651646).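 Note: cells exposed to compound for 48 h before reading.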 As to conditions: HBL1 DLBCL cells; at 46.1 µM (top of the series). The gist of the method:
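HBL1, 500 cells/well, RPMI no phenol red + 5% FBS; cpd pinned, 48 h 37C/5% CO2; CellTiter-Glo, 15 min RT, luminescence. % activity: DMSO = 100%, bortezomib 9.2 uM final = 0%.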

Experiment [3] can be described thus: S16 Schwann cell PMP22 intronic element firefly luciferase assay (AID 624032). Note: nearly all actives have a fitted effect of over 30% in size. Note: potency is the fitted concentration of half-maximal effect. Put shortly:
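Rat S16 Schwann cells stably carrying firefly luciferase driven by a PMP22 intronic element, in 10% FBS, treated 24 h at 37 C. ONE-Glo luminescence normalized to PTC124 control and DMSO (0%); curves classed by r2, magnitude and activity.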

The nature of experiment [4]: Cytotoxicity counterscreen for NFkB agonists and antagonists (AID 624476). Note: potency is the fitted concentration of half-maximal effect.
The nature of experiment [5]: qHTS Assay for Identification of Small Molecule Agonists for NFkB Signaling Pathway. (AID 624478).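 Note: compounds tested together with TNF alpha at its EC50 of 10 pM; 0% is about no effect.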 The gist of the method:
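Compounds were added with 10 pM TNF alpha (EC50 level) to ME-180 NFkB-bla cells in low-serum Opti-MEM and incubated 5 hrs at 37 C. Beta-lactamase FRET read-out used 405 nm excitation and 460 and 530 nm emission.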

Experiment [6] in a line: qHTS Assay for Identification of Small Molecule Antagonists for NFkB Signaling Pathway. (AID 624479; calls by dose curve;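 note: pathway stimulated with TNF alpha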; note: potency is the fitted concentration of half-maximal effect).
Experiment [7] can be described thus: qHTS assay for small molecule activators of the p53 signaling pathway (AID 651743; active = well fitted activation curve with a large enough effect in the signal ratio, not every such curve was filed as active; the % refers to the signal ratio; note: potency is the fitted concentration of half-maximal effect; for activation: % of control where 0% means no effect). The following applies: HCT-116 p53RE-bla, beta-lactamase FRET ratio, 16 h; activation: stronger effect = higher value. The gist of the method:
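Following 16 hours of compound exposure at 37 C, HCT-116 cells bearing the p53RE-bla reporter were loaded with LiveBLAzer B/G FRET substrate for 2 hours at room temperature and fluorescence intensity was recorded.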

A short description of experiment [8]: qHTS assay for small molecule activators of the nuclear factor-kappa B (NF-kB) signaling pathway (AID 651749; active = well fitted activation curve with a large enough effect in the signal ratio; the % refers to the signal ratio; note: % of control where 0% means no effect). The following applies: NF-kB-bla ME-180 cells, beta-lactamase FRET ratio, 16 h; stronger effect = higher value. The gist of the method:
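In this qHTS format, compounds acting as activators increase NF-kB-driven beta-lactamase in ME-180 cells, measured as disrupted FRET after 16 hr exposure at 37C and 5% CO2.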

Experiment [9] addresses Glutaminase kidney isoform, mitochondrial (Homo sapiens) (UniProt O94925). Kind of experiment: qHTS for Inhibitors of Glutaminase (GLS): LOPAC Validation (AID 624146). Note: potency is the fitted concentration of half-maximal effect; nearly all actives have a fitted effect of over 60% in size. Put shortly:
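hKGA; 45 mM KH2PO4 pH 8.2 + 0.02% Tween-20; cpd via pin tool; 1 mM Gln soln; GluOx/HRP/Amplex Red; RT 30 min; fluor. t0 & final.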

Experiment [10] can be described thus: qHTS of Trypanosoma Brucei Inhibitors: LOPAC Validation (AID 624147). Note: 0% is about no effect. The gist of the method: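 Readout: single end-point luminescence (Kinase-Glo Plus, 10 min). Reaction conditions were TbPYK/substrate plus 130 uM ADP, 45 min at RT, pH 7.2 TEA buffer. No-enzyme wells served as controls, and data were normalized before concentration-response fitting.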
The target in experiment [11] is Glucagon-like peptide 1 receptor (Homo sapiens) (UniProt P43220). The experiment can be described thus: qHTS of GLP-1 Receptor Agonists: LOPAC Validation (AID 624148).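 Note: 0% is about no effect; higher luminescence signal means agonism.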 The gist of the method:
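HEK293 cells stably co-expressing GLP-1R and a cAMP-responsive luciferase reporter, plated 12 hours before compound, then incubated 4-6 hr at 37 deg C. Luminescence read 12 min after detection reagent.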

Experiment [12] can be described thus: qHTS of Nrf2 Activators: LOPAC Validation (AID 624149). Note: 0% is about no effect. The gist of the method: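 Luciferase signal from ARE activation, read with Steady-Glo after 30 min at room temperature. Compounds were pin-transferred onto AREc32_Fluc cells (1000/well, OPTI-MEM/5% FBS, seeded overnight) and left 24 hr at 37 deg C.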
Experiment [13] is described as follows: HTS Assay for Allosteric Antagonists of the Human D2 Dopamine Receptor: Hit Validation in HTRF (AID 624455).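 Note: stable D1 dopamine receptor cell line scored for blocking the D1 response; % is set by controls: 0 for no effect and ±100 for the full control effect.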 The gist of the method:
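Inhibition of the D1-mediated response was measured by HTRF. Cells used were a line stably expressing the D1 dopamine receptor.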

Experiment [14] is described as follows: Cell Proliferation Assay against the TMD8 Cell Line (Caspase readout at 16 hrs) (AID 651712). Note: potency is the fitted concentration of half-maximal effect. The gist of the method: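 Caspase-Glo luminescence after 16 h compound exposure of TMD8 cells, 37 °C, 5% CO2. Medium: RPMI without phenol red, 5% FBS. Normalisation: DMSO = 0%, bortezomib 9.2 uM final = 100%.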
Experiment [15] is described as follows: S16 Schwann cell PMP22 intronic element beta-lactamase assay (AID 624044; calls by dose curve; note: potency is the fitted concentration of half-maximal effect; nearly all actives have a fitted effect of over 15% in size). The gist of the method:
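Beta-lactamase reporter under a PMP22 intronic regulatory element in stable S16 rat Schwann cells; 24 h compound exposure. 460 nm blue signal normalized between DMSO (0%) and potassium clavulanate, with 535 nm FRET tracking viability; curves classed by r2 and response.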

Experiment [16] deals with Luciferin 4-monooxygenase (Photinus pyralis) (UniProt P08659). The experiment can be described thus: Biochemical firefly luciferase enzyme assay for NPC (AID 624030).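 Note: purified P. pyralis luciferase at 10 nM with luciferin and ATP substrate; 0% = DMSO and -100% = full luciferase inhibition by PTC124 control; nearly all actives have a fitted effect of over 70% in size.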 The gist of the method:
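Purified P. pyralis luciferase at 10 nM in 50 mM Tris Acetate (final), luminescence read within 5 minutes of enzyme addition to compounds. Activity normalised to PTC124 versus DMSO; concentration-response curves classed by r2, magnitude and activity.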

A short description of experiment [17]: qHTS assay for small molecule agonists of the antioxidant response element (ARE) signaling pathway (AID 651741; active = well fitted activation curve with a large enough effect in the signal ratio; the % refers to the signal ratio; note: potency is the fitted concentration of half-maximal effect; for activation: % of control where 0% means no effect). The gist of the method: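 Stably integrated ARE-beta-lactamase reporter HepG2 cells; 16 h compound incubation, 37 C; LiveBLAzer FRET substrate 2 h at room temperature; fluorescence intensity.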
Experiment [18] is described as follows: S16 Schwann cell viability assay (CellTiter-Glo assay) (AID 624031). Note: potency is the fitted concentration of half-maximal effect; nearly all actives have a fitted effect of over 70% in size. Put shortly:
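Parental S16 cells, 24 h compound, 37 °C. ATP-luminescence viability; DMSO = 0% activity, empty wells as reference; curves classified by fit quality and efficacy.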

Records with an inconclusive call do not appear. The source made the active and inactive calls. Unless noted, calls come from the whole dose curve; as a rule, active = well fitted curve in the direction sought with a large enough effect; inconclusive = small, poorly fitted or top-dose-only effect, or another doubt; inactive = no such curve, though single readings can be large; an effect the other way counts as inactive or inconclusive.

Sequence of Glucagon-like peptide 1 receptor (Homo sapiens) (P43220 whole entry, looked up): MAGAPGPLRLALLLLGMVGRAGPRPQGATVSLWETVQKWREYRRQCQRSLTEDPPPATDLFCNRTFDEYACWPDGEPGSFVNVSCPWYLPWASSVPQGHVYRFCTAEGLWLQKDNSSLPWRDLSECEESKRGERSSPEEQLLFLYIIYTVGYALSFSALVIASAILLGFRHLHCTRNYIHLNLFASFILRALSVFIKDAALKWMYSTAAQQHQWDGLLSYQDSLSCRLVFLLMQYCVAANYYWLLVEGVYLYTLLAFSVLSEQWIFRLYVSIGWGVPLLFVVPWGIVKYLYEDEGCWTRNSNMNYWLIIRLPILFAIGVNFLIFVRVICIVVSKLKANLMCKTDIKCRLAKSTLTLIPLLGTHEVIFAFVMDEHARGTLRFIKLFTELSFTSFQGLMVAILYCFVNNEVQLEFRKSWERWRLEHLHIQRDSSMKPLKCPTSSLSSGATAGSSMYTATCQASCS
Sequence of Glutaminase kidney isoform, mitochondrial (Homo sapiens) (O94925 whole entry, looked up, canonical isoform): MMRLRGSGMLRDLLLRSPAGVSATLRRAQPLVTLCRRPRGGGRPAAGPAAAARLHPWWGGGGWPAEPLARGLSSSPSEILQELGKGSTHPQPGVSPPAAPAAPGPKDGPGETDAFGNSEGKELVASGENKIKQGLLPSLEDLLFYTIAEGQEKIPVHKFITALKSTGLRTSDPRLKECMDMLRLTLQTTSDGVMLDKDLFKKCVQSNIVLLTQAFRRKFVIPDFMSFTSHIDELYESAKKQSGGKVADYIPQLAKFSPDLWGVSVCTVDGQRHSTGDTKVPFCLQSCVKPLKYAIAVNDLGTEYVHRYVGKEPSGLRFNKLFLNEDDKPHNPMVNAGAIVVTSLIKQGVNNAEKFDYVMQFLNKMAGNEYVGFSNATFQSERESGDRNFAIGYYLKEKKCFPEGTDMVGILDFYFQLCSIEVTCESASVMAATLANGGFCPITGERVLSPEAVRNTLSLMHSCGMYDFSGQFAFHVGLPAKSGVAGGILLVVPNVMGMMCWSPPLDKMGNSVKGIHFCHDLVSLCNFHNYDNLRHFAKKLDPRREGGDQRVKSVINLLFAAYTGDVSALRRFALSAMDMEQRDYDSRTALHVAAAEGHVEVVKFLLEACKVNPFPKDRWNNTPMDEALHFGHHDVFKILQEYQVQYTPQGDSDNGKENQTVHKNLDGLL
Sequence of Luciferin 4-monooxygenase (Photinus pyralis) (P08659 whole entry, looked up): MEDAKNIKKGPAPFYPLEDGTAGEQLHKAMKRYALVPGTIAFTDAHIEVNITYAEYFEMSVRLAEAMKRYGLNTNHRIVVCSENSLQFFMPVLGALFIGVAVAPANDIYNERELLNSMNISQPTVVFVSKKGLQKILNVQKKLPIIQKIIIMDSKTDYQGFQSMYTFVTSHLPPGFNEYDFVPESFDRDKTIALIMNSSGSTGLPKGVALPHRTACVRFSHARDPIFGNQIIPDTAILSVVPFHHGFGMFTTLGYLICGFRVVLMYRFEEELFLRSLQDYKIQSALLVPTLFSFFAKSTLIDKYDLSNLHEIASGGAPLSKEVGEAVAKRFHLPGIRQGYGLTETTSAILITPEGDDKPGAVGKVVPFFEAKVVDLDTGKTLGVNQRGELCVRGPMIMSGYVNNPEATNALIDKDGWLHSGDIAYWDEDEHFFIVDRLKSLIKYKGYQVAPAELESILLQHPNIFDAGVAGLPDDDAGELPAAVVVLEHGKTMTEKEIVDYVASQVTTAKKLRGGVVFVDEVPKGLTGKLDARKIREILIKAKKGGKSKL

For the compound `CS(=O)c1ccc(-c2nc(-c3ccc(F)cc3)c(-c3ccncc3)[nH]2)cc1` (stereo not drawn), the viability (% of control) in [1] amounted to 92.2%. Further, the viability, percent of control in experiment [2] was determined as 100%.
Take `CC(=O)Nc1nnc(S(N)(=O)=O)s1`: the Potency result in [3] was “inactive”.
With `C[C@@H]1[C@@H](C(=O)C[C@H]2O[C@@H]3O[C@]4(C)CC[C@@H]5[C@H](C)CC[C@@H]([C@H]2C)[C@@]35OO4)O[C@@H]2O[C@]3(C)CC[C@H]4[C@H](C)CC[C@@H]1[C@@]24OO3`, the Potency entry in [4] and in [6] was “inactive” in each case. In addition, the call in experiment [5] was inactive. In addition, the viability (% of control) in experiment [1] worked out at 6.12%. In addition, the viability, percent of control in [2] was determined as 21.3%.
In the case of `C[C@H]1O[C@@H](O[C@H]2[C@@H](O)C[C@H](O[C@H]3[C@@H](O)C[C@H](O[C@H]4CC[C@@]5(C)[C@H](CC[C@@H]6[C@@H]5CC[C@]5(C)[C@@H](C7=CC(=O)OC7)CC[C@]65O)C4)O[C@@H]3C)O[C@@H]2C)C[C@H](O)[C@@H]1O`, the figures for the activation in experiment [7] and in experiment [8] were -10.8% (inactive) and -1.01% (inactive), respectively.
Consider `COC[C@H]1OC(=O)c2coc3c2[C@@]1(C)C1=C(C3=O)C2CCC(=O)[C@@]2(C)C[C@H]1OC(C)=O` (stereo partly drawn), for which the Potency in experiment [9] was 11.2 µM (active); in [6], 13.3 µM (active). For the same compound, the result in [10], in [11], in experiment [12] and in [5] was inactive. Further, in experiment [13], the Potency entry is “inactive”. For the same compound, in experiment [1], the viability (% of control) was 17.1%. Moreover, the viability, percent of control in [2] stood at 61.7%.
In the case of `COC1(CS(=O)c2ccccc2)CCN(CCc2c[nH]c3ccc(F)cc23)CC1` (stereo not drawn), the Potency entry in [4], in experiment [6] and in [14] was “inactive” in each case. Moreover, the result in experiment [5] was inactive. For the same compound, the viability (% of control) in experiment [1] was determined as 79.9%. Also, the viability, percent of control in experiment [2] is 108%.
As for `CC(C)n1c(C=C[C@H](O)C[C@H](O)CC(=O)O)c(-c2ccc(F)cc2)c2ccccc21`, the viability (% of control) in experiment [1] amounted to 83.4%. In addition, in [2], the viability, percent of control came to 74.8%.
With `Cc1cc2c(C(C)C)c(O)c(O)c(C=O)c2c(O)c1-c1c(C)cc2c(C(C)C)c(O)c(O)c(C=O)c2c1O`, the Potency in [4] was 4.69 µM (active); in experiment [6] it was 5.95 µM (active).
For the compound `Cn1cc(C2=C(c3cn(C4CCN(Cc5ccccn5)CC4)c4ccccc34)C(=O)NC2=O)c2ccccc21`, in experiment [4], the Potency result was “inactive”. The compound was classed as inactive in experiment [5]. For the same compound, the Potency is 6.68 µM (active) in experiment [6] and 16.6 µM (active) in experiment [14]. The viability (% of control) in [1] stood at 3.76%. For the same compound, the viability, percent of control in experiment [2] amounted to 33.2%.
`COc1cc([C@@H]2c3cc4c(cc3[C@H](O)[C@H]3COC(=O)[C@H]23)OCO4)cc(OC)c1OC`: the Potency in experiment [3] was 0.0128 µM (active); in experiment [15] it was 0.0224 µM (active); in [14], 0.0037 µM (active). The Potency result in experiment [4] is “inactive”.
In the case of `C[C@@H]1[C@@H](CC(C[C@H]2O[C@@H]3O[C@]4(C)CC[C@@H]5[C@H](C)CC[C@@H]([C@H]2C)[C@@]35OO4)C[S+](=O)([O-])c2ccc(COC(=O)N(C)C)cc2)O[C@@H]2O[C@]3(C)CC[C@H]4[C@H](C)CC[C@@H]1[C@@]24OO3` (stereo partly drawn), in experiment [4], the Potency entry was “inactive”. The compound was called inactive in experiment [5]. In addition, in [1], the viability (% of control) is 5.05%. Further, the viability, percent of control in experiment [2] amounted to 39.8%. Moreover, in experiment [14], the Potency was 0.209 µM (active).
As for `CC(C)=CCOc1c2occc2cc2ccc(=O)oc12`, the Potency result in [16] and in [13] was “inactive” each time. For the same compound, the compound was classed as inactive in experiment [10], in [11] and in experiment [12].
Turning to `CO[C@@H](C(=O)N1Cc2[nH]nc(NC(=O)c3ccc(N4CCN(C)CC4)cc3)c2C1)c1ccccc1`, the Potency was 11.9 µM (active) in experiment [6] and 13.2 µM (active) in experiment [14]. In addition, the viability, percent of control in [2] turned out to be 77.1%.
Consider `C[C@]12CCC(=O)C(O)=C1CC[C@@H]1[C@@H]2CC[C@]2(C)C(=O)CC[C@@H]12`, for which the result in experiment [10] was inactive. The viability (% of control) in experiment [1] is 87.8%. In addition, the viability, percent of control in [2] came to 87.5%. Also, the Potency entry in [14] and in [17] was “inactive” in each case. The activation in [7] was -6.6% (inactive); in experiment [8], 2.01% (inactive).
Regarding `CC[N+](C)(C)c1cccc(O)c1`, the Potency result in experiment [13] was “inactive”.
As to `CN1CCc2cccc3c2[C@H]1Cc1ccc(O)c(O)c1-3`, the Potency in experiment [18] was 32.2 µM (active).
Take `O=c1c(O)c(-c2ccc(O)c(O)c2)oc2cc(O)cc(O)c12`: in experiment [6], the Potency is 14.9 µM (active). Besides, in experiment [1], the viability (% of control) was 46.1%. In addition, the viability, percent of control in [2] worked out at 56.5%.
Turning to `CCCCC/C=C\C/C=C\C/C=C\C/C=C\CCCC(=O)NC1CC1`, the Potency result in [4] and in experiment [14] was “inactive” each time. Also, the compound was called inactive in [5]. For the same compound, the viability (% of control) in experiment [1] is 86.9%. In [2], the viability, percent of control worked out at 109%.
Regarding `O=c1[nH]cc(F)c(=O)[nH]1`, the Potency in [15] was 5.62 µM (active); in [7], 3.98 µM (active).
Consider `COc1cc2c(c(OC)c1OC)-c1ccc(OC)c(=O)cc1[C@@H](NC(C)=O)CC2`, for which the Potency in experiment [3] is 0.102 µM (active); in [15] it was 0.0891 µM (active); in experiment [17] it was 0.075 µM (active).
As for `Cc1c(OCC(F)(F)F)ccnc1CS(=O)c1nc2ccccc2[nH]1` (stereo not drawn), the Potency result in [3] is “inactive”.
`CCCSc1ccc2nc(NC(=O)OC)[nH]c2c1`: the Potency entry in [3] is “inactive”. Further, in [15], the Potency was 1.07 µM (active).
Regarding `CNC(=O)N1N=C(c2ccc(N)cc2)c2cc3c(cc2CC1C)OCO3` (stereo not drawn), the Potency result in [4] and in experiment [6] was “inactive” throughout. Further, in experiment [5], the compound was called inactive. Besides, the viability (% of control) in experiment [1] is 5.8%. For the same compound, the viability, percent of control in [2] amounted to 20%. Moreover, in [14], the Potency is 18.7 µM (active).
Consider `CNC(=O)c1ccc(N2C(=S)N(c3ccc(C#N)c(C(F)(F)F)c3)C(=O)C23CCC3)cc1F`, for which the Potency result in experiment [4] and in experiment [6] was “inactive” each time. The result in [5] was inactive. The viability (% of control) in [1] came to 71.2%. The viability, percent of control in [2] was 77.6%.

Values taken from PubChem BioAssay (NCATS).
